# According to PubChem BioAssay (NCI):
# About 79,000 compounds went through this panel and 15% of them were active in at least one assay; those are over-represented in the sample as a whole. Unmarked numbers belong to inactive results. Calls of active or inactive are those of the source. Cut-off read from the data, not from the text of the source: active = growth inhibition above about 70%; inactive = the rest.
# Experiment: NCI Yeast Anticancer Drug Screen. Data for the bub3 strain (AID 167)
# Details: S. cerevisiae bub3 mutant strain, at 50.0 µM, active compounds read high
# Method in brief: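 Growth of a checkpoint-deficient yeast mutant is measured after compound exposure. Values represent inhibition relative to vehicle.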
row,SMILES,growth inhibition
1,O=C(/C=C(/Nc1ccccc1)c1ccccc1)c1ccccc1,15.9%
2,Fc1cccc(C(Nc2nncs2)Nc2nncs2)c1,-3.8%
3,COC(=O)C1(Cc2ccccc2)Cc2cc3c(cc2C1=O)CCC3 (configuration not stated),34.8%
4,CC(=O)CC(=O)Nc1cccc(C)c1C,9.3%
5,c1ccc2c[n+](CCCC[n+]3ccc4ccccc4c3)ccc2c1,41.8%
6,CCOC(=O)c1cc2nc3ccccn3c(=O)c2cc1N,-9.3%
7,CCCCCCCC/C=C\CCCCCCCC(=O)NCCN1CCCCC1,99% (active)
8,CC(C)CCC[C@@H](C)[C@H]1CC[C@H]2C3=CC=C4C[C@H](OC(=O)c5ccccc5)CC[C@]4(C)[C@H]3CC[C@]12C,-1.25%
9,O=C1Nc2ccccc2C12OCCS2 (configuration not stated),5.25%
10,Cc1ncc(CSCC(=O)O)c(N)n1,-8.7%
11,Clc1ccc(CSCSCc2ccc(Cl)cc2)cc1,19.6%
12,O=C(Oc1c(OC(=O)c2ccccc2)c2ccccc2c2ccccc12)c1ccccc1,-1.25%
13,O=c1[nH]cc(CS)c(=O)[nH]1,51%
14,COC(=O)c1cc2cc3ccccc3cc2cc1C(=O)OC,-26.1%
15,N#CCC(=O)c1ccc(N)cc1,-11%
16,CCOCCOCCOCOCCOCCOCC,25.9%
17,CCN(CC)CCC(=O)N1C/C(=C/c2ccccc2)C(=O)/C(=C\c2ccccc2)C1,13.2%
18,CC(C)(C)OC(=O)Cc1c[nH]c2ccccc12,-27.6%
19,Cc1cc(C)c2cccc-2c(C)c1,-4.9%
20,OC1OCc2cc3ccccc3cc21 (configuration not stated),-7.8%
21,COCCCNc1nc(N)c(C#N)c(C#N)c1C#N,19.3%
22,CC(=O)OC1CCC2(C)C(=CCC3C2CCC2(C)C(/C(C)=N/NC(N)=O)CCC32)C1 (configuration not stated),-0.6%

# Experiment: NCI Yeast Anticancer Drug Screen. Data for the mlh1 rad18 strain (AID 175)
# Details: S. cerevisiae mlh1 rad18 strain growth inhibition; at 50.0 µM; active compounds read high
# Method in brief: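 Inhibition values reflect reduced growth of mutant yeast versus vehicle-treated controls following compound exposure; the mutations affect DNA damage repair.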
row,SMILES,growth inhibition
1,CCOC(SCC)C(O)C(O)C(O)C(O)CO (configuration not stated),-21.6%
2,c1ccc(OCCCCN2CCNCC2)cc1,-10.2%
3,O=C(O)c1ccccc1C(=O)OCC1CCCc2ccccc21 (configuration not stated),46%
4,CCOC(=O)c1c(N)n(-c2ccccc2)c(=S)n(-c2ccccc2)c1=O,-41.4%
5,O=C1c2ccccc2C(=O)N1n1c(Cc2ccccc2)n[nH]c1=O,-16.2%
6,COc1ccc(/C=C2\N=C(c3ccc(Cl)cc3)OC2=O)cc1Br,17.3%
7,c1ccc(CCCC2Sc3cccc4cccc(c34)S2)cc1,-28.5%
8,NCCSC(O)(C(F)(F)F)C(F)(F)F,23%
9,Nc1ccc([N+](=O)[O-])cc1F,-0.95%
10,CC(=O)N1CN2C(=O)CCC2c2cc(C)ccc21 (configuration not stated),-57.4%
11,CCCNCCCCC(C)Nc1cc(OC)cc2cccnc12 (configuration not stated),23.9%
12,COC(=O)Nn1cc(C(C(C)=O)C(C)=O)c(C(C)=O)c1C,17.9%
13,CC(C)C(N)C(=O)NC(C(=O)O)C(C)C (configuration not stated),19.3%
14,O=C(O)c1ncn2c(=O)n(CCCl)nnc12,9.2%
15,CCCCc1c2c([n+]([O-])c3c1CCCC3)CCCC2,20.1%
16,O=C(c1ccc(Cl)cc1Cl)C(CS(=O)(=O)O)CS(=O)(=O)O,-1.1%
17,C=C1CC[C@H]2C(C)=CC[C@H]3C(=C)C(=O)O[C@@H]3[C@@H]12,-6%
18,Nc1cc(C(=O)c2ccccc2C(=O)O)ccc1Cl,-15.9%
19,O=C(/C=C(/Nc1ccccc1)c1ccccc1)c1ccccc1,34.2%
20,Fc1cccc(C(Nc2nncs2)Nc2nncs2)c1,-4.35%

row,SMILES,growth inhibition
1,COC(=O)C1(Cc2ccccc2)Cc2cc3c(cc2C1=O)CCC3 (configuration not stated),-7.65%
2,CC(=O)CC(=O)Nc1cccc(C)c1C,-5.6%
3,c1ccc2c[n+](CCCC[n+]3ccc4ccccc4c3)ccc2c1,44.8%
4,CCOC(=O)c1cc2nc3ccccn3c(=O)c2cc1N,-8.45%
5,CCCCCCCC/C=C\CCCCCCCC(=O)NCCN1CCCCC1,99.2% (active)
6,CC(C)CCC[C@@H](C)[C@H]1CC[C@H]2C3=CC=C4C[C@H](OC(=O)c5ccccc5)CC[C@]4(C)[C@H]3CC[C@]12C,-10.2%
7,O=C1Nc2ccccc2C12OCCS2 (configuration not stated),7.25%
8,Cc1ncc(CSCC(=O)O)c(N)n1,-8.55%
9,Clc1ccc(CSCSCc2ccc(Cl)cc2)cc1,4.3%
10,O=C(Oc1c(OC(=O)c2ccccc2)c2ccccc2c2ccccc12)c1ccccc1,20.4%
11,O=c1[nH]cc(CS)c(=O)[nH]1,14.5%
12,COC(=O)c1cc2cc3ccccc3cc2cc1C(=O)OC,-8.8%
13,N#CCC(=O)c1ccc(N)cc1,13.4%
14,CCOCCOCCOCOCCOCCOCC,-4%
15,CCN(CC)CCC(=O)N1C/C(=C/c2ccccc2)C(=O)/C(=C\c2ccccc2)C1,2.7%
16,CC(C)(C)OC(=O)Cc1c[nH]c2ccccc12,-41.1%
17,Cc1cc(C)c2cccc-2c(C)c1,-9.95%
18,OC1OCc2cc3ccccc3cc21 (configuration not stated),3.65%
19,COCCCNc1nc(N)c(C#N)c(C#N)c1C#N,22.2%
20,CC(=O)OC1CCC2(C)C(=CCC3C2CCC2(C)C(/C(C)=N/NC(N)=O)CCC32)C1 (configuration not stated),-0.5%
